{
  "source": "the supplement of paper PMC9023506",
  "note": "Structures can show the parent of a compound that is named as a salt.",
  "data": [
    {"tested_on": "Danio rerio larvae (5 dpf)", "test": "optomotor response to fast red moving lines, difference vs DMSO (percentage points (treated minus DMSO)); higher = more of the behaviour than the DMSO vehicle control", "details": "10 µM; exposure time: 3 h pre-incubation + 3 h imaging", "protocol": "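5-dpf wild-type zebrafish larvae were imaged in 96-well plates. They were treated with 190 Tocris FDA-approved drugs at 10 µM (1 µl/ml DMSO) for 3 h before and 3 h during imaging at 28.5 °C, 48 larvae per drug. Automated image analysis gave % time moving and optomotor responses. Values are drug group mean minus DMSO vehicle mean (n=844), in percentage points, for 10 behaviours.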", "values": [
      {"smiles": "CC(O)(CS(=O)(=O)c1ccc(F)cc1)C(=O)Nc1ccc(C#N)c(C(F)(F)F)c1", "note": "(stereo unspecified) [Bicalutamide]", "optomotor response": -2.63},
      {"smiles": "C=C1C[C@@H]2[C@H](CC[C@]3(C)C(=O)CC[C@@H]23)[C@@]2(C)C=CC(=O)C=C12", "note": "[Exemestane]", "optomotor response": 5.64},
      {"smiles": "O=c1[nH]c2ccccc2n1C1CCN(CCCC(c2ccc(F)cc2)c2ccc(F)cc2)CC1", "note": "[Pimozide]", "optomotor response": -34.3},
      {"smiles": "N[C@@H]1C[C@H]1c1ccccc1", "note": "[Tranylcypromine hydrochloride]", "optomotor response": 11.9},
      {"smiles": "COc1cc2c(cc1OC)C1CC(=O)C(CC(C)C)CN1CC2", "note": "(stereo unspecified) [Tetrabenazine]", "optomotor response": -22.5},
      {"smiles": "CC(C)C[C@H]1C(=O)N2CCC[C@H]2[C@]2(O)O[C@](NC(=O)[C@@H]3C=C4c5cccc6[nH]c(Br)c(c56)C[C@H]4N(C)C3)(C(C)C)C(=O)N12", "note": "[Bromocriptine mesylate]", "optomotor response": -41.6},
      {"smiles": "CN1C[C@H](C(=O)N[C@]2(C)O[C@@]3(O)[C@@H]4CCCN4C(=O)[C@H](Cc4ccccc4)N3C2=O)C[C@@H]2c3cccc4[nH]cc(c34)C[C@H]21", "note": "[Dihydroergotamine mesylate]", "optomotor response": 2.2},
      {"smiles": "CCN(C)C(=O)Oc1cccc([C@H](C)N(C)C)c1", "note": "[Rivastigmine tartrate]", "optomotor response": -8.58},
      {"smiles": "CC[C@@H](C(N)=O)N1CCCC1=O", "note": "[Levetiracetam]", "optomotor response": -4.73},
      {"smiles": "COc1ccc(C(CN(C)C)C2(O)CCCCC2)cc1", "note": "(stereo unspecified) [Venlafaxine hydrochloride]", "optomotor response": 7.81},
      {"smiles": "C=CCN1C[C@H](C(=O)N(CCCN(C)C)C(=O)NCC)C[C@@H]2c3cccc4[nH]cc(c34)C[C@H]21", "note": "[Cabergoline]", "optomotor response": -23.2}
    ]}
  ]
}
